Screening data as filed in PubChem.
An excerpt weighted towards active compounds, which were near 3.1% of everything screened.
12-hLO inh: qHTS Assay for Inhibitors of 12-hLO (12-human lipoxygenase); 150,000 tested, 0.12% active; Potency, µM (series often up to 57.1 µM), usual class: inhibitors; purified 12-hLO, xylenol orange hydroperoxide absorbance; further: nearly all actives have a fitted effect of over 55% in size
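150 nM 12hLO, 25 mM Hepes pH 7.0 + 0.01% Triton X-100; cpd preinc 15 min RT; 40 uM arachidonic acid, 30 min RT; Fe-XO 30 min; A573/A405 ratio as read-out.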
PNC assembly inh: High Content Assay for Compounds that inhibit the Assembly of the Perinucleolar Compartment; 140,000 tested, 3.1% active; PC3M PTB-GFP, PNC prevalence imaging, 16 h; stronger effect = lower value; AID 2417, 2010; activity change (PNC), negative = inhibition, % at 10 µM;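 active means readout at or below -70, meaning at least 70% loss of cells showing the perinucleolar compartment, a nuclear body marking cancer cells; inconclusive means readout between -30 and a set limit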
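Read-out is percentage of cells bearing a perinucleolar compartment, from automated 20x imaging of fixed, Hoechst-stained PC3M PTB-GFP cells. Cells were seeded 4 h, then exposed 16 h to compound (23 nl of library stock) in duplicate plates.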
15-hLO-2 inh: qHTS Assay for Inhibitors of 15-hLO-2 (15-human lipoxygenase 2) | purified 15hLO-2, xylenol orange hydroperoxide absorbance | AID 881, 2007 | 110,000 tested, 0.56% active | Potency, µM (top dose mostly 57.1 µM), hits mostly inhibitors | Polyunsaturated fatty acid lipoxygenase ALOX15B (Homo sapiens), O15296; further: nearly all actives have a fitted effect of over 60% in size
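Screening format was qHTS against 50 nM purified 15hLO-2 in Hepes pH 7.5 with detergent. Activity follows hydroperoxide formation from 45 uM arachidonic acid, measured as 573:405 nm absorbance ratio of the ferric-xylenol orange complex.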
Numbers stand for hits; i = inactive; ? = inconclusive; nt = not tested or not shown; [ ] = dose if it differs, or a comment. Unless noted, the call rests on the fitted dose curve; in most records, active means well fitted curve in the direction sought with a large enough effect; inconclusive means small, poorly fitted or top-dose-only effect, or another doubt; inactive means no such curve, though single readings can be large; an effect the other way counts as inactive or inconclusive.

SMILES	12-hLO inh	PNC assembly inh	15-hLO-2 inh
CCn1c(CSc2nc3ccccc3[nH]2)n[nH]c1=S	i	-122	i[2.29 µM]
COC(=O)c1c(-c2cccs2)csc1NC(=O)c1cccnc1	i	-100	i
O=C(c1ccncc1)N1CCC[C@@]2(CCN(c3ccncc3)C2)C1	i	nt	i
O=C(c1ccc2snnc2c1)N1CCCCC1	i	-100	nt
CO[C@@H]1C[C@H](O[C@H]2[C@@H](C)[C@H](O[C@@H]3O[C@@H](C)C[C@@H](N(C)C)[C@@H]3OC(C)=O)[C@H](C)C[C@]3(CO3)C(=O)[C@H](C)[C@H](OC(C)=O)[C@H](C)[C@H](C)OC(=O)[C@@H]2C)O[C@H](C)[C@@H]1OC(C)=O	i	nt	i
COC(=O)c1ccc(NC(=O)C2CCCN2S(=O)(=O)c2ccc(OC)cc2)cc1 (centres undefined)	i	?	nt
Cc1c(-c2ccccc2)[n+](=O)c2c(n1[O-])CCC2	i	i	nt
O=C(Nc1ccc([N+](=O)[O-])cc1)Nc1ccc(OC(F)F)c(Cl)c1	i	-113	nt
COCCCNC(=O)C1CC(=O)N(Cc2ccc(OC)cc2)C1 (centres undefined)	i	i	i
O=C(/C=C/c1ccco1)NC(=S)Nc1ccccc1N1CCOCC1	?	-109	?
CCOc1cc(C(=O)Nc2ccc3c(c2)OCO3)ccc1OC(F)F	i	?	i
CC(=O)N(C)c1nc(-c2ccc(Cl)cc2)cs1	i	i	i
O=C(Nc1ccc2c(c1)OCCO2)NC1CCCCC1	i	?	i[2.29 µM]
CN(C)S(=O)(=O)c1cccc(NC(=O)COC(=O)c2ccc3c(c2)OCO3)c1	i	i	nt
Cn1cc(-c2nc3cnc(N4CCNCC4)nc3n(C3CC3)c2=O)c2ccccc21	nt	nt	i
CC(C)[C@H]1C(=O)C(C(N)=O)=C(O)[C@]2(O)C(=O)C3=C(O)c4c(O)ccc(N(C)C)c4C[C@H]3C[C@@H]12	i	nt	i
O=C(COc1ccc(Br)cc1)N1CCN(c2ccc([N+](=O)[O-])c(N3CCCCC3)c2)CC1	i	i	nt
O=C(c1ccncc1)N1CCC2(CC1)CN(c1ccncc1)C2	i	nt	i
Clc1ccc(OCc2nn3c(C4CCCCC4)nnc3s2)c(Cl)c1	i	-82	i
CCOc1ccc(N2CC(C(=O)Nc3ccc(N4CCOCC4)cc3)CC2=O)cc1 (centres undefined)	i	i	nt
COc1ccc2nc(NCc3ccccc3)[nH]c2c1	i	?	i
COC(=O)[C@@]1(Cc2ccc(OC)cc2)[C@@H]2[C@@H](CC(=O)[C@H]2CC(=O)C(=O)N(C)C)CN1C(=O)c1ccccc1	i	-88	i
COc1ccc(C2NC(=O)CS2)cc1 (centres undefined)	i	-100	nt
C=C(C)CN1C(=O)C(O)(CC(=O)c2ccc3c(c2)OCCO3)c2ccccc21 (centres undefined)	i	i	i
CCCCC(CC)CNCC(CC)CCCC (centres undefined)	i	nt	i
SMILES	12-hLO inh	PNC assembly inh	15-hLO-2 inh
O=C(COC(=O)Cc1ccsc1)NCc1ccccc1	i	i	nt
CC(C)NS(=O)(=O)c1ccc(NC(=S)NC(=O)c2ccc(-c3ccccc3)cc2)cc1	?	i	20µM
N[C@H](Cc1cnc[nH]1)C(=O)O	i	nt	i
CC(C)Oc1cccc(C(=O)NC(=S)Nc2cccnc2)c1	i	i	nt
CS(C)(=O)=O	i	nt	i
CCc1ccc(/C=N\NC(=O)c2ccc(Br)o2)s1	i	i	nt
COc1cccc(C(=O)N2CCCc3ccccc32)c1	i	-85	i
C=C1C(=O)OC2C1CC/C(C)=C/CCC1(C)OC21 (centres undefined)	i	nt	i
O=C(c1cccs1)N1N=C(c2ccccc2)CC1c1ccccc1 (centres undefined)	i	-105	i
NCCC[C@@H](CC(=O)N[C@@H]1CCNC[C@H]1C(=O)N[C@H](CC(=O)N[C@@H](CCC(=O)O)CC(=O)O)Cc1c[nH]c2ccccc12)NC(=O)C[C@H](Cc1ccccc1)NC(=O)[C@@H]1CCCC[C@H]1N	i	nt	nt
COc1ccc(CCNS(=O)(=O)c2ccc(S(=O)(=O)N3CCCC3)cc2)cc1OC	i	i	i
Cc1ccc(C=Nc2ccccc2C(N)=O)o1	i	-93	nt
Cc1cc(C(=O)Nc2c(C)nn(Cc3c(Cl)cccc3Cl)c2C)no1	i	i	i
CC(C)(C)C(=O)Cn1c(=N)n(Cc2ccccc2)c2ccccc21	i	-119	nt
CCN1C(=O)[C@@H]2[C@H](C1=O)[C@@H]1C[C@H]3C(=O)N(CC)C(=O)[C@H]3[C@@H]3C1=C(C(=O)N1C(=O)O/C(=N\CC4CC4)[C@]31C)[C@@H]2C	i	nt	i
COc1ccccc1CNC(=O)C1CC(=O)N(C2CCCC2)C1 (centres undefined)	i	i	i
C=CCN1CCN(C(CC(C)C)c2nnnn2CCOC)CC1 (centres undefined)	i	?	i
COC(=O)C[C@H]1c2ccccc2[C@H]2C(=C[C@@H](C)[C@H]3C(=O)N(O)C(=O)[C@H]32)N1C(=O)OC	i[11.4 µM]	nt	nt
CCC(C)NC(=O)CSC1=Nc2ccccc2C2=NC(c3ccccc3)C(=O)N12 (centres undefined)	i	i	i
